This passage reports outcome and inhibition results from PubChem BioAssay.

Test [1] has as its system TRPC4 beta (transient receptor potential cation channel C4), mouse. Put plainly: activators of mouse TRPC4 channel, confirmation, cell-based, Fluo4 calcium, HEK293 TRPC4beta/mu-opioid, duplicates, 10 µM (AID 2426;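 active = fluorescence ratio normalized to control raised more than 50% in primary screen plus both repeat runs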). To be noted: Fluo4 calcium fluorescence, at 10 µM; stronger effect = higher value.
Test [2] concerns transient receptor potential cation channel C4 beta (TRPC4), mouse. Put plainly: activators of mouse TRPC4 channel, confirmation, cell-based, second round, Fluo4, HEK293 TRPC4beta/mu-opioid, 1 µM (AID 2461;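 active = primary screen active and over 50% activation in each of two duplicate runs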). To be noted: Fluo4 calcium fluorescence, at 1 µM; stronger effect = higher value.
For test [3], the system named is TRPC4 (transient receptor potential cation channel C4 beta), mouse. Put plainly: positive allosteric modulators of mouse TRPC4, confirmation, cell-based, second round, Fluo-4, HEK293 TRPC4beta/mu-opioid, 1 µM (AID 2554;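 active = primary screen hit whose fluorescence ratio, in both repeats, exceeds the weak agonist control mean by 3 SD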). The following applies: DAMGO EC20, Fluo-4 calcium flux, at 1 µM; stronger effect = higher value. Background: Calcium flux is commonly read through the fluorescence of an indicator in the cells.

The test system of test [4] is TRPC4 beta (transient receptor potential cation channel C4), mouse. Put plainly: positive allosteric modulators of mouse TRPC4, confirmation, cell-based, Fluo-4, HEK293 TRPC4beta/mu-opioid (AID 2555;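 active = primary screen hit whose calcium fluorescence ratio, in both repeats, exceeds the weak agonist control mean by 3 SD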). The following applies: DAMGO EC20, Fluo-4 calcium flux, at 10 µM; stronger effect = higher value.
Test [5] deals with Short transient receptor potential channel 4 (Mus musculus) (UniProt Q9QUQ5). As to the kind of experiment: inhibitors of mouse TRPC4 channel, confirmation, cell-based, Fluo4, HEK293 TRPC4beta/mu-opioid (AID 2636;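 active = calcium signal cut by more than 3 SD below the full-agonist control yet still positive, in both repeats and the earlier primary screen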). The following applies: DAMGO, Fluo4 calcium flux, at 10 µM; stronger effect = higher value.
Sequence of Short transient receptor potential channel 4 (Mus musculus) (Q9QUQ5 whole entry, looked up): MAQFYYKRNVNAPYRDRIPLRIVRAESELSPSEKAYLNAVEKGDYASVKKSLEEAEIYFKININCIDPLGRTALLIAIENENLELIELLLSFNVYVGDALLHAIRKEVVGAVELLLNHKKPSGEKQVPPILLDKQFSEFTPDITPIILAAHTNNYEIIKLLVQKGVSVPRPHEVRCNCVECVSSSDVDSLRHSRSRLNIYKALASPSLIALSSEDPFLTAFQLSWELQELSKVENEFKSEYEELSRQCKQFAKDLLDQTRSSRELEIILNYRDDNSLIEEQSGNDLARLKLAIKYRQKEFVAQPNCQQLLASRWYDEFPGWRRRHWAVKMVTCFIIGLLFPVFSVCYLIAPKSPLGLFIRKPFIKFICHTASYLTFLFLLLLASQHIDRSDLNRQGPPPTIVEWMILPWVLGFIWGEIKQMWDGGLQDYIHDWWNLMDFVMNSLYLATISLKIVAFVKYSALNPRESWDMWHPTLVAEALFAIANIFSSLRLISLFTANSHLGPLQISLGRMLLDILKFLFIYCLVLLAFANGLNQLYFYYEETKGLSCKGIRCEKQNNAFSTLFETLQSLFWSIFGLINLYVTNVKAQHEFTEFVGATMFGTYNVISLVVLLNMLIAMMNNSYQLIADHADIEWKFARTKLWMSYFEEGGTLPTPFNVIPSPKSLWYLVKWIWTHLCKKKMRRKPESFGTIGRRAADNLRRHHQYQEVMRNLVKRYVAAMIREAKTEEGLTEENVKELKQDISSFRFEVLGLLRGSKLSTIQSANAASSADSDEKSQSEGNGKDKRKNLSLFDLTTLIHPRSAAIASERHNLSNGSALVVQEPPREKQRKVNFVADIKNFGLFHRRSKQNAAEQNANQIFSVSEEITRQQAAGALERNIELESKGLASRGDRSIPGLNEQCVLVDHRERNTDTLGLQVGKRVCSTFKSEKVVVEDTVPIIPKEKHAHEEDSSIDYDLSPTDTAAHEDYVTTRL
Test [6] has the same target. As to the kind of experiment: inhibitors of mouse TRPC4 channel, confirmation, cell-based, second round, Fluo4, HEK293 TRPC4beta/mu-opioid, 1 µM (AID 2637;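 active = calcium signal ratio cut to more than 3 SD under the fully stimulated control mean yet still positive, in both repeats and the primary screen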;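 as to inhibition: percent of integrated ratio relative to wells lacking test compound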). To be noted: Fluo4 calcium flux, DAMGO, at 1 µM; stronger effect = higher value.
The target is the same in test [7]. As to the kind of experiment: mouse TRPC4 channel activators, dose response, cell-based, HEK293 TRPC4/mu-opioid, Fluo-4 calcium (AID 434937;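 active = primary screen activator hit with a dose response curve and TRPC4 channel activation at any tested dose; inactive = no activation, no dose response, or not a primary hit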).
Test [8] has the same target. As to the kind of experiment: TRPC4 positive allosteric modulators, dose response, cell-based, HEK293 TRPC4/mu-opioid, Fluo-4 calcium, EC20 DAMGO (AID 434941;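 active = earlier screen potentiator hit that boosts the TRPC4 ion channel at some dose, with a dose response; inactive = no potentiation, no dose response, or not a prior hit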;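 also: calcium entry triggered by an EC20 dose of DAMGO at the co-expressed mu-opioid receptor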).
Test [9] has as its target Short transient receptor potential channel 6 (Mus musculus) (UniProt Q61143). Put plainly: inhibition of mouse TRPC6 channel, confirmation, selectivity assay for TRPC4 inhibitor project, cell-based, HEK293, membrane potential dye, duplicate (AID 434948;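 active = active in primary screen and both duplicates, each dropping signal beyond three positive-control SD with fluorescence still positive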). To be noted: HEK293 TRPC6, membrane potential dye fluorescence, at 10 µM, stimulated with maximal-effect acetylcholine; stronger effect = higher value.

Test [10] shares this target. As to the kind of experiment: activation of mouse TRPC6 channel, confirmation, selectivity assay for TRPC4 activator project, cell-based, HEK293, membrane potential dye, duplicate (AID 434950;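 active = membrane potential signal rise above negative control mean plus 3 SD in both duplicates, also active in the earlier TRPC4 screen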). The following applies: HEK293 TRPC6, membrane potential fluorescence, at 10 µM; stronger effect = higher value.
Test [11] has the same target. Put plainly: TRPC6 potentiation by TRPC4 potentiator hits, confirmation, selectivity assay for TRPC4 potentiator project, HEK293 cells, membrane potential dye, duplicate (AID 434952). To be noted: HEK293 TRPC6, membrane potential dye fluorescence, at 10 µM, maximal acetylcholine added after compound; stronger effect = higher value.
Test [12] concerns the target Short transient receptor potential channel 4 (Mus musculus) (UniProt Q9QUQ5). Put plainly: calcium flux activators in TRPC4/5HT1a cells, counter-screen for TRPC4 activator project, cell-based, second counter screen, HEK293 TRPC4/5HT1a, Fluo-4 (AID 434977;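 active = calcium signal rise above buffer-control mean plus 5 SD in both duplicates, and also a hit in the primary screen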). To be noted: Fluo-4 calcium flux, at 10 µM; stronger effect = higher value.
Test [13] in a line: calcium flux inhibitors in TRPC4/5HT1a cells, confirmation, counter-screen for TRPC4 inhibitor project, cell-based, second counter screen, HEK293 TRPC4/5HT1a, Fluo-4 (AID 434978;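 active = primary screen active whose calcium signal fell more than 3 SD beyond the full-serotonin control mean in both duplicate plates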;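 as to outcome: serotonin given first at submaximal then at maximal dose after compound preincubation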). To be noted: Fluo-4 calcium flux, at 10 µM, serotonin added to trigger calcium flux; stronger effect = higher value.
Test [14] deals with TRPC4 (mouse), co-expressed with 5HT1a in HEK293. As to the kind of experiment: calcium flux potentiators in TRPC4/5HT1a cells, confirmation, counter-screen for TRPC4 potentiator project, cell-based, second counter screen, HEK293 TRPC4/5HT1a, Fluo-4 (AID 434979;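 active = signal rise over 3 SD above mean of control wells given weak agonist, in both repeats and first screen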). To be noted: Fluo-4 calcium flux, at 10 µM, serotonin added at its EC20 dose; stronger effect = higher value.
Test [15] can be described thus: calcium flux activation in mu-opioid HEK293 cells, confirmation, counter-screen for TRPC4 activator project, cell-based, HEK293 mu-opioid receptor line (AID 449723;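 active = hit in primary screen, with calcium signal over 5 SD above buffer well mean in both duplicates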;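 also: counter screen cells carry the mu-opioid receptor alone and lack TRPC4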). To be noted: Fluo-4 calcium fluorescence, at 10 µM; stronger effect = higher value.
Test [16] in a line: calcium flux enhancement in mu-opioid HEK293 cells, confirmation, counter-screen for TRPC4 allosteric potentiator project, cell-based, HEK293 mu-opioid receptor line (AID 449724;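 active = calcium signal rise more than 3 SD above the low-dose agonist control mean, in both duplicate plates and the primary screen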;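 also: HEK293 cells carrying mu-opioid receptor only with no TRPC4 channel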). To be noted: Fluo-4 calcium flux, at 10 µM, compound added before EC20 DAMGO stimulus; stronger effect = higher value.

SMILES strings stand for the structures. For part of these data: Potency and affinity values are given separately. Active and inactive are the calls of the source.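 The calls were made as follows, unless noted: active = compound raising the membrane signal above positive-control mean plus 3 SD in both repeats, and a primary screen hit; inactive = the rest.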

Sequence of Short transient receptor potential channel 6 (Mus musculus) (Q61143 whole entry, looked up): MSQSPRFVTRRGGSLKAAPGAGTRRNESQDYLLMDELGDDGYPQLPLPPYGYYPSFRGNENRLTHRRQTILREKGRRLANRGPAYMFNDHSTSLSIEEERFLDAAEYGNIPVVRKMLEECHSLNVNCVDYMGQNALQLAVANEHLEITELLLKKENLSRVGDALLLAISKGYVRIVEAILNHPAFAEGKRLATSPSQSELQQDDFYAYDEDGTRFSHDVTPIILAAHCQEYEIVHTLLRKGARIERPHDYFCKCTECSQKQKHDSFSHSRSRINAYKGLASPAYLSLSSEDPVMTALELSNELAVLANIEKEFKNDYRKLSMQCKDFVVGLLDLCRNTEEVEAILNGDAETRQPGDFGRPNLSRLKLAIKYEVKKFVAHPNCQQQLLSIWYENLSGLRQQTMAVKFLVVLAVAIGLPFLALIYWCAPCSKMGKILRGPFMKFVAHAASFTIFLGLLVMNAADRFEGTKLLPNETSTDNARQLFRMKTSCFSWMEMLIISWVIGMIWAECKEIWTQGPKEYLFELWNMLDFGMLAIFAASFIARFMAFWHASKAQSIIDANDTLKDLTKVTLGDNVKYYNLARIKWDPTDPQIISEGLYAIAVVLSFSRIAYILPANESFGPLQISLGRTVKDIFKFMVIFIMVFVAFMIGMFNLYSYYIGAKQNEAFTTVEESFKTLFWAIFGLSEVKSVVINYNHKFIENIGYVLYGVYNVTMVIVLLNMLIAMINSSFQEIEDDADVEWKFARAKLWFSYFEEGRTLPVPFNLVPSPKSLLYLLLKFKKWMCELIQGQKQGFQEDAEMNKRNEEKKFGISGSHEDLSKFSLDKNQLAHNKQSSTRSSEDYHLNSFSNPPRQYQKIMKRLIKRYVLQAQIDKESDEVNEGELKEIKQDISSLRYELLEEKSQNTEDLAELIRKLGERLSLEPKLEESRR

Regarding `Cc1ccc(Cn2c(=N)n(CC(O)c3ccco3)c3ccccc32)cc1` (stereo not given), the outcome in test [1], in [2], in test [3], in [4], in test [7] and in test [8] was inactive. The outcome in test [10], in test [11], in [12], in test [14], in test [15] and in test [16] was inactive. The inhibition (in general, how much of the control response was suppressed) in [5] is 94% (active); in test [6] it was 63% (active); in test [9], 37% (active); in test [13], 17.1% (active).

As for `Cc1ccc(NC(=O)CN2CCc3ccccc3C2)cc1F`, the outcome in [1], in test [2], in test [3], in test [4], in test [6] and in [7] was inactive. Moreover, the result in [8], in test [9], in test [10], in test [11], in [12] and in test [13] was inactive. Besides, the outcome in test [14], in test [15] and in test [16] was inactive. Also, the inhibition in test [5] is 88% (active).

With `c1ccc(COC(CN2CCCCCC2)CN2CCCCCC2)cc1`, the outcome in test [1], in test [2], in test [3], in test [4], in test [6] and in test [7] was inactive. The outcome in [8], in [9], in test [10], in [11], in test [12] and in test [14] was inactive. Further, the outcome in [15] and in test [16] was inactive. The figures for the inhibition in test [5] and in test [13] were 93% (active) and 31.1% (active), respectively.

For the molecule `COc1ccc(CN2CCN(C(=O)c3ccc(F)cc3)CC2)c(OC)c1`, the result in test [1], in test [2], in test [3], in [4], in test [7] and in test [8] was inactive. Moreover, the call in [9], in test [10], in [11], in [12], in test [14] and in test [15] was inactive. Also, the outcome in test [16] was inactive. The inhibition in test [5] is 93% (active); in test [6] it was 57% (active); in [13], 35.3% (active).

Turning to `c1csc(CNc2nc(-c3cccs3)nc3ccccc23)c1`, the result in test [1], in [2], in test [3], in test [4], in test [6] and in [7] was inactive. Also, the result in test [8], in [9], in test [10], in [11], in test [12] and in test [14] was inactive. For the same molecule, the result in [15] and in test [16] was inactive. Moreover, the figures for the inhibition in [5] and in test [13] were 78% (active) and 29.7% (active), respectively.

Consider `O=C1/C(=C/c2ccccc2Cl)SC(=S)N1CCCC(=O)N(CCO)c1ccccc1`, for which the result in [1], in [2], in [3], in [4], in test [7] and in test [8] was inactive. For the same molecule, the molecule was called inactive in test [9], in test [10], in [11], in test [12], in test [14] and in test [15]. Also, the result in [16] was inactive. The inhibition was 83% (active) in [5], 50% (active) in test [6] and 24.9% (active) in test [13].

Turning to `O=C(NC1CCCCC1)N1CCN(C(c2ccccc2)c2ccccc2)CC1`, the outcome in test [1], in [2], in test [3], in test [4], in test [5] and in test [6] was inactive. Also, the result in [7], in [8], in test [9], in [10], in test [11] and in [12] was inactive. Also, the result in test [13], in test [14], in [15] and in [16] was inactive.

`CN(C(=O)CSc1nc(-c2ccc(C(C)(C)C)cc2)c(C#N)c(=O)[nH]1)C1CCCCC1`: the outcome in [1], in test [2], in test [3], in [4], in [6] and in [7] was inactive. Moreover, the outcome in [8], in test [9], in [10], in test [11], in test [12] and in [14] was inactive. For the same molecule, the result in [15] and in [16] was inactive. The inhibition in test [5] was 97% (active); in test [13], 4.92% (active).

With `Clc1ccc2c(c1)-c1nnc(Br)n1-c1ccccc1S2`, the result in test [1], in test [2], in test [3], in test [4], in test [6] and in [7] was inactive. The result in [8], in test [9], in test [10], in test [11], in test [12] and in test [13] was inactive. The result in test [14], in test [15] and in test [16] was inactive. For the same molecule, in test [5], the inhibition is 83% (active).

`CCCc1cc(=O)[nH]c(SCC(=O)Nc2sc3c(c2C#N)CCCC3)n1`: the outcome in [1], in [2], in test [3], in test [4], in [6] and in test [7] was inactive. The outcome in test [8], in test [9], in test [10], in test [11], in test [12] and in test [13] was inactive. Besides, the outcome in test [14], in test [15] and in test [16] was inactive. The inhibition in [5] was 85% (active).

On to `Cc1ncsc1CCOC(=O)C12CC3CC(CC(C3)C1)C2`, for which the outcome in test [1], in [2], in test [3], in [4], in test [6] and in [7] was inactive. Also, the outcome in test [8], in test [9], in [10], in [11], in [12] and in test [14] was inactive. Moreover, the result in test [15] and in [16] was inactive. For the same molecule, the inhibition was 94% (active) in test [5] and 17.8% (active) in test [13].

Consider `CC1(C)CC2CC(C)(CN2CC(O)COc2ccccc2)C1` (stereo not given), for which the result in [1], in test [2], in test [3], in [4], in test [6] and in test [7] was inactive. In addition, the outcome in test [8], in test [9], in test [10], in [11], in test [12] and in [13] was inactive. Also, the result in test [14], in test [15] and in test [16] was inactive. In addition, the inhibition in [5] was 86% (active).

As for `CCOc1cc(/C=C2\C(=N)N3N=CSC3=NC2=O)ccc1OS(=O)(=O)c1ccccc1`, the result in test [1], in test [2], in [3], in test [4], in test [6] and in test [7] was inactive. Also, the result in test [8], in test [9], in test [10], in test [11], in test [12] and in [14] was inactive. For the same molecule, the outcome in [15] and in [16] was inactive. Also, the inhibition is 96% (active) in test [5] and 16.2% (active) in [13].

Turning to `Cc1ccc2c(c1)N(C(=O)CCC(=O)Nc1ccccc1Cl)CC(C)O2` (stereo not given), the result in [1], in test [2], in test [3], in test [4], in test [6] and in [7] was inactive. In addition, the outcome in test [8], in test [9], in [10], in test [11], in [12] and in [13] was inactive. In addition, the outcome in test [14], in test [15] and in test [16] was inactive. Also, the inhibition in test [5] is 73% (active).

With `c1ccc(-c2nc(NCc3ccco3)c3ccccc3n2)nc1`, the outcome in test [1], in test [2], in [3], in test [4], in [7] and in [8] was inactive. Besides, the call in [10], in test [11], in test [12], in test [14], in [15] and in test [16] was inactive. The inhibition in [5] was 93% (active); in test [6] it was 74% (active); in test [9], 34.5% (active); in test [13] it was 22.1% (active).
